Consider 38 compounds from the supplement of paper PMC6763611.

This assay deals with Plasmodium falciparum NF54. As to the kind of experiment: growth inhibition relative to untreated control; higher = more inhibition. As to conditions: 5 µM; minimal medium (MM); 72 h. An outline of the steps: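 P. falciparum NF54 ring stages (1% hematocrit, 1% parasitemia, 100 μL/well in 96-well half-area dark plates) were exposed for 72 h at 37 °C to single 5 μM or 1 μM doses of Pathogen Box compounds. The medium was minimal RPMI or minimal RPMI plus chorismate end-products (2.2 μM folate, 7.3 μM pABA, 7.3 μM pHBA, 111 μM tyrosine, 90 μM phenylalanine, tryptophan). Growth inhibition was read by SYBR Green, normalised to untreated controls, with uninfected erythrocytes as background.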
`N#CCN(CCCCN1CCN(c2ccc(F)cc2)CC1)C(=O)OCc1ccccc1` came in with a growth inhibition of 18.1%. Under `COc1cc(OC)cc(C(=O)NCC2Cc3cc(Cl)cc(-c4ccncc4)c3O2)c1` (stereo not drawn) stands 91.9%; under `CN1CCCC1CCO[C@](C)(c1ccccc1)c1ccc(Cl)cc1` (stereo partly drawn), 93.3%. `O=C(C1CCN(c2cc(-n3cccc3)ncn2)CC1)N1CCc2ccccc2C1` came in with a growth inhibition of 3.34%.

With `Brc1cncc(-c2cc(NCCCn3ccnc3)nc(-c3ccccc3)n2)c1`, the growth inhibition is 90.1%. Then `O=C(NC1CCCCC1)N1CCN(Cc2ccc3c(c2)OCO3)CC1`, with less than 0%; and `CCNC(=O)C(C)Nc1nc(-c2cccnc2)nc2sc(C)c(C)c12` (stereo not drawn), with 31.6%; and `CN(C)c1cc(NC(=O)Nc2ccccc2)c2ccccc2n1`, with 87.9%. Turning to `Nc1ncnc2c1ncn2C[C@@H](O)[C@@H](O)C(=O)O`, the growth inhibition was less than 0%. Under `CCOC(=O)NC(=O)c1ccsc1NC(=O)c1nc2ccccc2s1` stands less than 0%; under `O[C@@H](c1cc(C(F)(F)F)nc2c(C(F)(F)F)cccc12)[C@H]1CCCCN1`, 85.5%; under `Cc1ccccc1CN1CCC(O)(c2ccc(Cl)c(C(F)(F)F)c2)CC1`, 76.2%. The compound `CC(=O)NCC1CN(c2ccc(-c3ccc(CO)cc3)c(F)c2)C(=O)O1` (stereo not drawn) had a growth inhibition of 17.6%. Then `CCOc1ccc2cc(-c3nn(C(C)(C)C)c(N)c3C(N)=O)cnc2c1`, with less than 0%; and `c1ccc2c(c1)CN(CC1CC1)CC1(CCN(Cc3c[nH]c4cnccc34)CC1)O2`, with 87.4%; and `COc1ccc(C2=NN(C3CCCCCC3)C(=O)[C@@H]3CC=CC[C@H]23)cc1OCCCCOc1ccc(-c2nnn[nH]2)cc1`, with 48.6%. Then `CN1CCN(c2nccc3[nH]c(-c4cccc(F)c4)cc23)CC1`, with 90%. In the case of `COc1ccc(C2CC(c3cccs3)=NN2C(=O)c2ccco2)cc1OC` (stereo not drawn), the growth inhibition stood at 93.4%. Under `CC1CS(=O)(=O)CCN1/N=C/c1ccc([N+](=O)[O-])o1` (stereo not drawn) stands less than 0%.

`Nc1ccc(C(=O)Nc2ccc(-c3nc4ccccc4o3)cc2)cc1`: the growth inhibition came out at 26.5%. Under `Cc1cc(O)nc(-n2nc(C)cc2C)n1` stands less than 0%; under `Cc1c[nH]c(CCNC(=O)c2cc(-c3ccc(Cl)cc3)cs2)n1`, 94.7%.

`Nc1ncnc2c1c(Cc1cccc3ccccc13)nn2CC1CCNCC1` came in with a growth inhibition of less than 0%. Under `CCCCS(=O)(=O)Nc1ccc2cnn(C)c2c1` stands 1.13%. On to `COc1ccc2nccc(NC(=O)C3CCN(CCc4ccc(Cl)cc4)CC3)c2n1`, for which the growth inhibition was found to be 42.2%.

The compound `Cc1noc(C)c1C(=O)N1CCCC(c2[nH]c3c(C)cccc3c2-c2ccncc2)C1` (stereo not drawn) yielded a growth inhibition of 92.4%. Under `FC(F)(F)c1cccc(-c2nc3c(NCc4ccncc4)nccc3[nH]2)c1` stands 96%; under `CCOc1ccc(-c2nc(NC(=O)CS(=O)(=O)c3ccccc3)sc2C)cc1`, 92.6%; under `O=C(NCCc1ccccc1)c1cc(-c2cccnc2)cnc1NCC1CC1`, 47%. The compound `COc1cc(C2=NCCN2)ccc1-c1cn(-c2cccc(C3=NCCN3)c2)nn1` yielded a growth inhibition of 88.7%. For the compound `Cc1ccc2nc(C)c(-c3ccn(Cc4ccccc4)n3)n2c1`, the growth inhibition is less than 0%. On to `CCN(CC)CCCN1CCN(C(=O)c2cccc(-c3noc(C(F)(F)F)n3)c2)CC1`, for which the growth inhibition is 87%.

`Cc1ccc2[nH]c3c(NCCN(C)C)ncnc3c2c1` displayed a growth inhibition of 95.7%. Consider `C[C@]1(O)C[C@@H](c2nc(-c3ccc4ccc(-c5ccccc5)nc4c3)c3c(N)nccn32)C1`, for which the growth inhibition is 43.8%. Under `COC(=O)C1=C(C)NC(C)=C(C(=O)OC(C)C)C1c1cccc2nonc12` (stereo not drawn) stands 18.7%; under `O=S(=O)(c1ccc(Cl)cc1)N1CCN(C(=S)NCc2ccco2)CC1`, 92.6%; under `O=C(Nc1nnc(-c2ccc(Cl)cc2)o1)c1cccc(C(F)(F)F)c1`, less than 0%. Then `CC1COC2(CCN(c3nc(=O)c4cc(C(F)(F)F)cc([N+](=O)[O-])c4s3)CC2)O1` (stereo not drawn), with less than 0%.
